From the supplement of paper PMC12645437, “Orthogonal IMiD-Degron Pairs Induce Selective Protein Degradation in Cells” (ACS Chemical Biology, 2025)
Over roughly 8,300 sequences, “log2 fold change of degron read counts, EGFP-low vs EGFP+ sorted cells (limma voom), compound-induced degradation” has its median near -1.1; the highest 2% begin near 3.2. This excerpt belongs to a sample that is enriched for the highest values.

T1: CRBN, Q96SW2
T1 chain: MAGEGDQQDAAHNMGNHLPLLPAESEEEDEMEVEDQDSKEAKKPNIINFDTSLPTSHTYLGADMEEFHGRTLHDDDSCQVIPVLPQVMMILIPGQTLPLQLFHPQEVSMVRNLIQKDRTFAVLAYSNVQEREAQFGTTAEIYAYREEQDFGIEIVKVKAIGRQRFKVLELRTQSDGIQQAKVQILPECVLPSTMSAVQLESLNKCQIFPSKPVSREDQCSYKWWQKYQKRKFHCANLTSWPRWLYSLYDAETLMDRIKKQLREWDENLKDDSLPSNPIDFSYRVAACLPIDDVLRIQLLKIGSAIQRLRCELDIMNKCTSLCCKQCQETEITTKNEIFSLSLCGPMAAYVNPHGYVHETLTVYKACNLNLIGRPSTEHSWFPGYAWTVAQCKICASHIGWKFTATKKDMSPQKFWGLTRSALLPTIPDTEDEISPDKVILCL


Molecular target: T1, CRBN, Q96SW2
Assay: log2 fold change of degron read counts, EGFP-low vs EGFP+ sorted cells (limma voom), compound-induced degradation; higher = more compound-induced degradation of the degron-EGFP fusion; degrons are variants of IKZF1/3 zinc finger 2; compound dose not given here
Conditions: Jurkat, 18 h
[1] = compound: compound 19 (5-tert-butyl-thalidomide)
[2] = compound: compound 22 (5-morpholino-thalidomide)
[3] = compound: compound 33 (diphenyl IMiD analogue)
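Note: pooled lentiviral library of zinc finger degron-EGFP fusions in mCherry-positive Jurkat cells, FACS-sorted after compound exposure, with degron abundance counted by next-generation sequencing.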

Row | Sequence | log2 fold change of degron read counts [1] | log2 fold change of degron read counts [2] | log2 fold change of degron read counts [3] | log2 fold change of degron read counts (compound: thalidomide)
1 | FFCPICGRAFTQKGNLLRHIKL [46F_47F_49P_50I_52G_53R_54A_55F_67L_, Q9UKT9] | -0.764 | -1.23 | -0.0789 | -1.31
2 | FICPVCGAYFTQKGNLLRHIKL [46F_47I_49P_50V_52G_53A_54Y_55F_67L_, Q9UKT9] | -0.575 | 1.65 | 1.98 | 1.66
3 | FHCEVCGAWFTQKGNLLRHIKL [46F_47H_49E_50V_52G_53A_54W_55F_67L_, Q9UKT9] | -1.47 | -1.81 | -0.825 | -1.89
4 | LDCEICGFICTQKGNLLRHIKL [46L_47D_49E_50I_52G_53F_54I_55C_67L_, Q9UKT9] | -0.803 | -0.92 | -0.72 | -0.457
5 | LRCPICGFDCTQKGNLLRHIKL [46L_47R_49P_50I_52G_53F_54D_55C_67L_, Q9UKT9] | -1.49 | -1.07 | 0.189 | 0.67
6 | LRCNQCGFACTQKGNLLRHIKL [46L_47R_49N_50Q_52G_53F_54A_55C_67L_, Q9UKT9] | -1.46 | -1.7 | -0.712 | -0.94
7 | FWCDQCGAQFTQKGNLLRHIKL [46F_47W_49D_50Q_52G_53A_54Q_55F_67L_, Q9UKT9] | 0.249 | 2.32 | -0.8 | -1.65
8 | FCCEICGHVFTQKGNLLRHIKL [46F_47C_49E_50I_52G_53H_54V_55F_67L_, Q9UKT9] | -2.85 | -3.23 | -2.09 | -2.16
9 | FTCPICGAAFTQKGNLLRHIKL [46F_47T_49P_50I_52G_53A_54A_55F_67L_, Q9UKT9] | 2.48 | 2.97 | 2.48 | 2.67
10 | FMCPICGAAFTQKGNLLRHIKL [46F_47M_49P_50I_52G_53A_54A_55F_67L_, Q9UKT9] | 2.31 | 2.47 | 2.94 | 2.32
11 | FLCPICGAAFTQKGNLLRHIKL [46F_47L_49P_50I_52G_53A_54A_55F_67L_, Q9UKT9] | 1.31 | 0.494 | 1.82 | 1.59
12 | FACPICGAAFTQKGNLLRHIKL [46F_47A_49P_50I_52G_53A_54A_55F_67L_, Q9UKT9] | 3.73 | 2.93 | 1.69 | 1.69
13 | FDCPICGAAFTQKGNLLRHIKL [46F_47D_49P_50I_52G_53A_54A_55F_67L_, Q9UKT9] | 2.39 | 0.645 | 1.79 | 2.2
14 | FCCPICGAAFTQKGNLLRHIKL [46F_47C_49P_50I_52G_53A_54A_55F_67L_, Q9UKT9] | 3.34 | 2.84 | 2.48 | 2.21
15 | FICNVCGAIFTQKGNLLRHIKL [46F_47I_49N_50V_52G_53A_54I_55F_67L_, Q9UKT9] | -2.95 | -2.03 | 0.29 | -1.36
16 | FVCNQCGRVFTQKGNLLRHIKL [46F_47V_49N_50Q_52G_53R_54V_55F_67L_, Q9UKT9] | -2.6 | -2.87 | -2.56 | -2.9
17 | FLCDVCGAGFTQKGNLLRHIKL [46F_47L_49D_50V_52G_53A_54G_55F_67L_, Q9UKT9] | -0.0363 | -1.56 | -0.558 | -1.42

Row | Sequence | log2 fold change of degron read counts [1] | log2 fold change of degron read counts [2] | log2 fold change of degron read counts [3] | log2 fold change of degron read counts (compound: thalidomide)
18 | FMCDICGAQFTQKGNLLRHIKL [46F_47M_49D_50I_52G_53A_54Q_55F_67L_, Q9UKT9] | -1.1 | -0.152 | 2.21 | -0.153
19 | FNCNQCGRFFTQKGNLLRHIKL [46F_47N_49N_50Q_52G_53R_54F_55F_67L_, Q9UKT9] | -1.77 | -2.76 | -1.9 | -1.6
20 | FRCPICGHIFTQKGNLLRHIKL [46F_47R_49P_50I_52G_53H_54I_55F_67L_, Q9UKT9] | -2.22 | -2.81 | -1.62 | -1.42
21 | FLCEICGHQFTQKGNLLRHIKL [46F_47L_49E_50I_52G_53H_54Q_55F_67L_, Q9UKT9] | -3.24 | -3.62 | -3.53 | -2.18
22 | LKCPICGFDCTQKGNLLRHIKL [46L_47K_49P_50I_52G_53F_54D_55C_67L_, Q9UKT9] | -1.99 | -1.82 | -1.08 | -0.789
23 | FGCEICGHGFTQKGNLLRHIKL [46F_47G_49E_50I_52G_53H_54G_55F_67L_, Q9UKT9] | -2.33 | -2.62 | -2.89 | -2.42
24 | FLCPICGRFFTQKGNLLRHIKL [46F_47L_49P_50I_52G_53R_54F_55F_67L_, Q9UKT9] | -1.24 | -1.32 | 0.143 | 0.16
25 | FACPICGASFTQKGNLLRHIKL [46F_47A_49P_50I_52G_53A_54S_55F_67L_, Q9UKT9] | 3.73 | 2.44 | 1.48 | 1.61
26 | FICPICGASFTQKGNLLRHIKL [46F_47I_49P_50I_52G_53A_54S_55F_67L_, Q9UKT9] | -0.0282 | 2.87 | 1.99 | 2.6
27 | FSCPICGASFTQKGNLLRHIKL [46F_47S_49P_50I_52G_53A_54S_55F_67L_, Q9UKT9] | 3.35 | 2.78 | 2.17 | 2.01
28 | FMCPICGASFTQKGNLLRHIKL [46F_47M_49P_50I_52G_53A_54S_55F_67L_, Q9UKT9] | 1.54 | 2.45 | 2.91 | 2.41
29 | FCCPICGASFTQKGNLLRHIKL [46F_47C_49P_50I_52G_53A_54S_55F_67L_, Q9UKT9] | 3.32 | 2.71 | 2.44 | 2.37
30 | FECPICGASFTQKGNLLRHIKL [46F_47E_49P_50I_52G_53A_54S_55F_67L_, Q9UKT9] | 2.15 | -0.116 | 2.38 | 3.32
31 | FVCPICGASFTQKGNLLRHIKL [46F_47V_49P_50I_52G_53A_54S_55F_67L_, Q9UKT9] | 0.995 | 2.78 | 2.19 | 3.08
32 | FCCNICGASFTQKGNLLRHIKL [46F_47C_49N_50I_52G_53A_54S_55F_67L_, Q9UKT9] | 1.56 | 1.91 | 1.76 | 1.41
33 | FECNICGASFTQKGNLLRHIKL [46F_47E_49N_50I_52G_53A_54S_55F_67L_, Q9UKT9] | -0.173 | -1.42 | 0.849 | 1.86
34 | FRCPICGASFTQKGNLLRHIKL [46F_47R_49P_50I_52G_53A_54S_55F_67L_, Q9UKT9] | 1.96 | 1.71 | 1.79 | 1.78
